In PubChem BioAssay (EPA / NIEHS):
Where “and” joins values, the source holds several entries; their conditions need not be identical. Identical values can stand only once. More than one record can exist for a structure, and the calls need not agree. Calls of active or inactive are those of the source. How the source made its calls: active means hit-call score of the fitted dose curve at least 0.9, where 1 is the maximum; inactive means score below 0.9.

Key:
[1] = APR_HepG2_CellCycleArrest_1hr: Apredica 1-hour HepG2 Assay for Cell Cycle Arrest (AID 2282666); details: high-content imaging, actives raise or lower the signal
Summary of the method: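 Cell cycle arrest scored from nuclear DNA content (Hoechst 33342) using high-content imaging of fixed HepG2 cells after 1 h treatment across 0.39–200 uM, in duplicate. Gain or loss fitted relative to 0.5% DMSO.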

[2] = APR_HepG2_CellLoss_1hr: Apredica 1-hour HepG2 Assay for Cell Loss (AID 2282668); details: high-content imaging;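 further: curves fitted both ways against DMSO so gain or loss of cells counts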
Summary of the method: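 Cell number comes from high-content imaging of Hoechst-labelled nuclei in fixed HepG2 cells. Cells were exposed for 1 h to ten concentrations from 0.39 to 200 uM in 0.5% DMSO. Gain or loss was fitted against DMSO controls.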

[3] = APR_HepG2_MicrotubuleCSK_1hr: Apredica 1-hour HepG2 Assay for Microtubule CSK Stabilty (AID 2282669); details: HepG2 microtubule cytoskeleton imaging, actives raise or lower the signal
Summary of the method: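 Alpha-tubulin immunofluorescence, imaged by automated high-content microscopy with Hoechst nuclear segmentation, measured cytoskeletal change after 1 h dosing of HepG2 at 0.39–200 uM in 0.5% DMSO. Activity fitted in both directions relative to DMSO.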

[4] = APR_HepG2_NuclearSize_1hr: Apredica 1-hour HepG2 Assay for Nuclear Size (AID 2282670); details: high-content imaging, actives raise or lower the signal
Summary of the method: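 Nuclear size measured by high-content imaging of Hoechst 33342 nuclear stain after formaldehyde fixation; human HepG2 line exposed 1 hr to compounds at 0.39–200 uM in 0.5% DMSO, with bidirectional curve fitting relative to DMSO.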

[5] = APR_HepG2_P-H2AX_1hr: Apredica 1-hour HepG2 Assay for H2AX Phosphorylation (AID 2282673); details: high-content imaging, actives raise or lower the signal
Summary of the method: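 Phospho-H2A.x immunofluorescence (1:200, FITC secondary) plus Hoechst nuclear stain, quantified by high-content imaging in HepG2 after 1 hr compound exposure. Ten concentrations, 0.39 to 200 uM, in duplicate with 0.5% DMSO; fit both directions against DMSO.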

[6] = APR_HepG2_MitoMass_1hr: Apredica 1-hour HepG2 Assay for Mitochondrial Mass (AID 2282674); details: high-content imaging, actives raise or lower the signal
Summary of the method: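 Mitochondrial mass is taken from MitoTracker Red CMXRos (250 nM, 30 min, pre-fixation) fluorescence imaged at 20x in HepG2 cells. Exposure lasted 1 hr across ten concentrations, 0.39 to 200 uM, 0.5% DMSO; DMSO baseline, bidirectional fitting.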

[7] = APR_HepG2_MitoMembPot_1hr: Apredica 1-hour HepG2 Assay for Mitochondrial Membrane Potential (AID 2282675); details: imaging, actives raise or lower the signal
Summary of the method: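 Mitochondrial membrane potential read as MitoTracker Red CMXRos intensity by automated imaging of fixed HepG2 cells. Dye at 250 nM for 30 min pre-fixation; compounds 0.39 to 200 uM for 1 hour, duplicate wells, 0.5% DMSO.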

[8] = APR_HepG2_CellCycleArrest_24hr: Apredica 24-hour HepG2 Assay for Cell Cycle Arrest (AID 2282905); details: imaging, actives raise or lower the signal;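 further: cell cycle arrest scored as ratio of 2N to 4N nuclear DNA content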
Summary of the method: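 Compounds (0.39 to 200 uM, final DMSO 0.5% v/v) are applied to HepG2 cells for 24 hours; cells are then fixed, permeabilized and nuclei labeled with Hoechst 33342. Automated imaging measures DNA content, and activity is fitted in both directions against DMSO.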

[9] = APR_HepG2_NuclearSize_24hr: Apredica 24-hour HepG2 Assay for Nuclear Size (AID 2282907); details: high-content imaging, actives raise or lower the signal
Summary of the method: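 Nuclear size is measured by fluorescence high-content imaging of Hoechst-labelled HepG2 nuclei after 24 hr of treatment (0.39–200 uM, 0.5% DMSO). Cells are fixed in 3.7% formaldehyde before staining, and DMSO serves as the baseline for bidirectional curve fitting.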

[10] = APR_HepG2_CellLoss_24hr: Apredica 24-hour HepG2 Assay for Cell Loss (AID 2282908); details: high-content imaging
Summary of the method: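 Nuclear count serves as the viability measure: treated cells are fixed, permeabilized and labelled with Hoechst 33342, and six images per well are analysed to identify valid nuclei. Doses span 0.39–200 uM, and activity in either direction is scored against DMSO.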

[11] = APR_HepG2_MicrotubuleCSK_24hr: Apredica 24-hour HepG2 Assay for Microtubule CSK Stabilty (AID 2282909); details: HepG2 microtubule cytoskeleton imaging, actives raise or lower the signal
Summary of the method: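 Compounds were applied to HepG2 cells for 24 hours across 0.39–200 uM in duplicate, with final DMSO at 0.5% v/v. Fixed, permeabilized cells were labeled for alpha-tubulin and nuclei, and tubulin fluorescence was quantified by imaging, fitted bidirectionally against DMSO.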

[12] = APR_HepG2_MitoticArrest_24hr: Apredica 24-hour HepG2 Assay for Mitotic Arrest (AID 2282910); details: high-content imaging, actives raise or lower the signal
Summary of the method: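 HepG2, 24 hr dosing, 0.39–200 uM, 0.5% DMSO final. Formaldehyde-fixed, Triton-permeabilised, anti-phospho-histone H3 plus Hoechst. ArrayScan imaging at 20x; bidirectional fit vs DMSO baseline.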

[13] = APR_HepG2_MitoMembPot_24hr: Apredica 24-hour HepG2 Assay for Mitochondrial Membrane Potential (AID 2282911); details: imaging, actives raise or lower the signal
Summary of the method: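 HepG2 cells exposed 24 h to 0.39–200 uM compounds in duplicate, 0.5% v/v DMSO final. MitoTracker Red CMXRos 250 nM loaded 30 min before formaldehyde fixation; high-content imaging at 20x, bidirectional fit versus DMSO.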

[14] = APR_HepG2_MitoMass_24hr: Apredica 24-hour HepG2 Assay for Mitochondrial Mass (AID 2282912); details: high-content imaging, actives raise or lower the signal
Summary of the method: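 After 24 hr of treatment at 0.39 to 200 uM, HepG2 cells take up 250 nM MitoTracker Red CMXRos for 30 min and are then fixed with 3.7% formaldehyde. Per-well images are quantified, and any change in either direction is scored against solvent.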

[15] = APR_HepG2_p53Act_24hr: Apredica 24-hour HepG2 Assay for p53 Activation (AID 2282913); details: high-content imaging, actives raise or lower the signal;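 further: p53 protein immunofluorescence averaged per cell in HepG2 with Hoechst nuclei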
Summary of the method: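 HepG2 cells exposed 24 h to compounds at 0.39–200 uM in duplicate, 0.5% v/v DMSO final; fixed, permeabilized, stained with anti-p53 antibody and Hoechst 33342; fluorescence imaging; bidirectional curve fit versus DMSO.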

[16] = APR_HepG2_CellCycleArrest_72hr: Apredica 72-hour HepG2 Assay for Cell Cycle Arrest (AID 2282914); details: high-content imaging, actives raise or lower the signal
Summary of the method: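 HepG2 cells exposed 72 h in duplicate to 0.39–200 uM compound, 0.5% DMSO final. Formaldehyde-fixed, Hoechst 33342-stained nuclei imaged at 20x, six fields per well; DNA content per valid cell quantified by cell-cycle image analysis, bidirectional fit versus DMSO.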

[17] = APR_HepG2_CellLoss_72hr: Apredica 72-hour HepG2 Assay for Cell Loss (AID 2282915); details: high-content imaging
Summary of the method: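 HepG2 cells exposed 72 h to compound at 0.39–200 uM (10 concentrations, duplicate) in 0.5% DMSO. Fixed with 3.7% formaldehyde and Hoechst 33342-stained. Imaged at 20x; nuclear count gives cell number, fitted bidirectionally versus DMSO.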

[18] = APR_HepG2_P-H2AX_72hr: Apredica 72-hour HepG2 Assay for H2AX Phosphorylation (AID 2282916); details: imaging, actives raise or lower the signal;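 further: phospho-histone H2A.x immunostain intensity per cell marking DNA damage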
Summary of the method: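 Human hepatoma HepG2 cells are dosed across ten concentrations (0.39 to 200 uM, 0.5% v/v DMSO) and incubated 72 hr. Phospho-histone H2A.x is then detected by antibody staining alongside c-Jun and Hoechst, and quantified by automated fluorescence imaging.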

[19] = APR_HepG2_StressKinase_1hr: Apredica 1-hour HepG2 Assay for Stress Kinase (AID 2282906); details: HepG2 stress kinase (phospho-c-Jun) imaging, actives raise or lower the signal
Summary of the method: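 High-content imaging of phospho-c-Jun immunostaining (with Hoechst nuclear identification) after a 1 h exposure of HepG2 cells to 10 concentrations from 0.39 to 200 uM, final DMSO 0.5%. Fitted bidirectionally against DMSO.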

[20] = APR_HepG2_MitoticArrest_1hr: Apredica 1-hour HepG2 Assay for Mitotic Arrest (AID 2282672); details: high-content imaging, actives raise or lower the signal
Summary of the method: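 Ten-point concentration series (0.39 to 200 uM, duplicates, 0.5% v/v DMSO) applied to human HepG2 liver cells for 1 hr. High-content imaging of phospho-histone H3 and Hoechst-stained nuclei after fixation and permeabilization; DMSO-normalised bidirectional fit.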

Measured: AC50

COC(=O)c1ccccc1S(=O)(=O)NC(=O)Nc1nc(OC(F)F)cc(OC(F)F)n1
not listed: [19] | [20]
inactive: all other assays above

CCCCC(CC)COC(=O)c1ccccc1C(=O)O (stereo unspecified)
not listed: [1] | [7] | [10] | [16] | [20]
inactive: all other assays above

CCN(CC)C(=O)c1cccc(C)c1
not listed: [1] | [7] | [15] | [16]
inactive: all other assays above

S=C(S)NCCNC(=S)S.[Mn+2].[S-]C([S-])=NCCN=C([S-])[S-].[Zn+2]
active: [8] 50.8 µM and 53.7 µM | [12] 55.2 µM and 107 µM | [17] 46.5 µM [middle of 5 runs] | [18] 50 µM [middle of 6 runs]
inactive: [2] | [3] | [4] | [5] | [6] | [8] | [9] | [11] | [12] | [13] | [14] | [17] | [18]

c1ccc(Nc2ccccc2)cc1
not listed: [7] | [16] | [19] | [20]
inactive: all other assays above

CCOC(=O)COc1cc(-n2ncc(C(F)(F)F)c(C)c2=O)c(F)cc1Cl
not listed: [1] | [7] | [10] | [16] | [20]
inactive: all other assays above

CCCCOCCOCCOCc1cc2c(cc1CCC)OCO2
active: [11] 70 µM | [17] 85.8 µM
not listed: [1] | [10] | [15] | [16] | [19] | [20]
inactive: all other assays above
